Results on three compounds are retold here after PubChem BioAssay (EPA / NIEHS).

Molecules are shown by their SMILES. Active and inactive are the calls of the source. Rule for the calls: active = hit-call score of the fitted dose curve at least 0.9, where 1 is the maximum; inactive = score below 0.9.

Read-out in assay [1]: Matrix Metallopeptidase 9 (MMP9), MMP9 (gene 4318)
As to the kind of experiment: BSK_KF3CT_MMP9: BioMAP Diversity Plus: KF3CT Assay for Matrix Metallopeptidase 9 (MMP9) Biomarker Activity (AID 2283074).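 For AC50: MMP9 protein level quantified by ELISA in the co-culture.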 The note with it: primary human keratinocytes with fibroblasts; actives raise or lower the signal. In outline:
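ELISA read-out of MMP-9 at 24 h post-dosing in a co-culture of human skin keratinocytes and foreskin fibroblasts. Gain or loss of signal was fitted in both directions against DMSO.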

Read-out in assay [2]: urokinase plasminogen activator (uPA), PLAU (gene 5328)
Put plainly: BSK_KF3CT_uPA: BioMAP Diversity Plus: KF3CT Assay for urokinase plasminogen activator (uPA) Biomarker Activity (AID 2283075). The note with it: primary human keratinocytes with fibroblasts; actives raise or lower the signal. In outline:
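Skin co-culture (keratinocytes + foreskin fibroblasts), human primary; 24 h post-dose; uPA by ELISA; gain/loss fit vs DMSO baseline.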

Read-out in assay [3]: CD40, CD40 (gene 958)
As to the kind of experiment: BSK_LPS_CD40: BioMAP Diversity Plus: LPS Assay for CD40 Biomarker Activity (AID 2283076). The note with it: primary human HUVEC with PBMC; actives raise or lower the signal. The gist of the method: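 HUVEC plus PBMC co-culture stimulated with LPS; CD40 quantified by ELISA 24 h after compound dosing. Fitting was bidirectional relative to DMSO. SRB staining of parallel cultures flagged overt cytotoxicity.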

Read-out in assay [4]: E-selectin (Homo sapiens) (UniProt P16581)
Put plainly: BSK_LPS_Eselectin: BioMAP Diversity Plus: LPS Assay for Eselectin Biomarker Activity (AID 2283077). The note with it: primary human HUVEC with PBMC; actives raise or lower the signal. In outline: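 Human umbilical vein endothelial cells co-cultured with PBMC under LPS stimulation; cell-surface E-selectin measured by ELISA 24 h after dosing. Change in either direction versus DMSO, with SRB total-protein staining in parallel cultures for cytotoxicity.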

Read-out in assay [5]: Interleukin-8 (IL8), CXCL8 (gene 3576)
Put plainly: BSK_LPS_IL8: BioMAP Diversity Plus: LPS Assay for Interleukin-8 (IL8) Biomarker Activity (AID 2283078). The note with it: primary human HUVEC with PBMC; actives raise or lower the signal. The gist of the method: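 Human umbilical vein endothelial cells co-cultured with PBMC, LPS-stimulated, exposed to compound for 24 h. IL-8 quantified by ELISA; fitted in both directions against DMSO, with SRB total-protein staining of parallel cultures for cytotoxicity.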

A short description of assay [6]: BSK_LPS_SRB: Viability Assessment in the BioMAP Diversity Plus: LPS Assay (AID 2283079).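 Note: total protein by sulforhodamine B absorbance as a cytotoxicity measure; measured one day after compound addition.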 The note with it: primary human HUVEC with PBMC. The gist of the method:
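Co-culture of human umbilical vein endothelial cells and PBMC, read 24 h after dosing. Total protein by 0.1% SRB staining after 10% TCA fixation, absorbance at 560 nm; bidirectional fit against DMSO.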

Read-out in assay [7]: Monocyte Chemoattractant Protein-1 (MCP1), CCL2 (gene 6347)
Put plainly: BSK_LPS_MCP1: BioMAP Diversity Plus: LPS Assay for Monocyte Chemoattractant Protein-1 (MCP1) Biomarker Activity (AID 2283081).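 For AC50: secreted MCP-1 protein quantified by ELISA in culture supernatant.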 The note with it: primary human HUVEC with PBMC; actives raise or lower the signal. In outline: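 Human umbilical vein endothelial cells co-cultured with PBMC, LPS-stimulated; secreted MCP-1 measured by ELISA 24 h after compound addition. Bidirectional curve fitting against DMSO baseline; SRB total-protein staining in parallel cultures for cytotoxicity.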

Assay [8] can be described thus: BSK_LPS_PGE2: BioMAP Diversity Plus: LPS Assay for Prostaglandin E2 (PGE2) Biomarker Activity (AID 2283082). The note with it: primary human HUVEC with PBMC; actives raise or lower the signal. The gist of the method: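 PGE2 release measured by ELISA in an LPS-activated co-culture of human umbilical vein endothelial cells and peripheral blood mononuclear cells, read at 24 h post-dosing. DMSO served as baseline for bidirectional curve fitting.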

Read-out in assay [9]: Macrophage colony-stimulating factor (MCSF), CSF1 (gene 1435)
Put plainly: BSK_LPS_MCSF: BioMAP Diversity Plus: LPS Assay for Macrophage colony-stimulating factor (MCSF) Biomarker Activity (AID 2283083). The note with it: primary human HUVEC with PBMC; actives raise or lower the signal. In outline: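 HUVEC–PBMC co-culture, M-CSF measured by ELISA 24 h after chemical dosing. Fitted in both directions relative to DMSO as negative control; overt cytotoxicity assessed by SRB total-protein staining in parallel cultures.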

Read-out in assay [10]: Tissue Factor, F3 (gene 2152)
As to the kind of experiment: BSK_LPS_TissueFactor: BioMAP Diversity Plus: LPS Assay for Tissue Factor Biomarker Activity (AID 2283084). The note with it: primary human HUVEC with PBMC; actives raise or lower the signal. The gist of the method: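 Human umbilical vein endothelial cells co-cultured with PBMC were dosed with compound. Cell-surface CD142 was measured by ELISA 24 h later. Activity was fitted bidirectionally against DMSO, with SRB total-protein staining in parallel cultures for cytotoxicity.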

Read-out in assay [11]: Tumor necrosis factor (Homo sapiens) (UniProt P01375)
As to the kind of experiment: BSK_LPS_TNFa: BioMAP Diversity Plus: LPS Assay for Tumour Necrosis Factor alpha (TNFa) Biomarker Activity (AID 2283085).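 For AC50: TNFa protein level quantified by ELISA in the co-culture.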 The note with it: primary human HUVEC with PBMC; actives raise or lower the signal. In outline:
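TNFa was quantified by ELISA in LPS-activated co-cultures of human endothelial cells and PBMC, 24 h post-dosing. Both increases and decreases versus DMSO were fitted.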

Read-out in assay [12]: Vascular cell adhesion molecule 1 (VCAM1), VCAM1 (gene 7412)
Put plainly: BSK_LPS_VCAM1: BioMAP Diversity Plus: LPS Assay for Vascular cell adhesion molecule 1 (VCAM1) Biomarker Activity (AID 2283086). The note with it: primary human HUVEC with PBMC; actives raise or lower the signal. In outline: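 VCAM-1 quantified by ELISA in an LPS-activated co-culture of human endothelial cells and peripheral blood mononuclear cells, read 24 h post-treatment. Fitted in both directions versus DMSO; parallel SRB staining flags overt cytotoxicity.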

Read-out in a further assay: CD38, CD38 (gene 952)
As to the kind of experiment: BSK_SAg_CD38: BioMAP Diversity Plus: SAg Assay for CD38 Biomarker Activity (AID 2283087). The note with it: primary human HUVEC with PBMC; actives raise or lower the signal. The gist of the method:
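CD38 quantified by ELISA (fluorescence) in a superantigen-activated endothelial cell–PBMC co-culture at 24 h post-dose. Activity fitted in both directions relative to DMSO; parallel SRB and Alamar Blue cytotoxicity read-outs.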

Read-out in assay [13]: CD40, CD40 (gene 958)
As to the kind of experiment: BSK_SAg_CD40: BioMAP Diversity Plus: SAg Assay for CD40 Biomarker Activity (AID 2283088). The note with it: primary human HUVEC with PBMC; actives raise or lower the signal. The gist of the method:
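HUVEC plus PBMC co-culture, superantigen-activated, with CD40 read by ELISA 24 h after dosing. Curves fitted in both directions against DMSO. Overt cytotoxicity checked by parallel SRB total-protein staining.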

Read-out in a further assay: CD69, CD69 (gene 969)
As to the kind of experiment: BSK_SAg_CD69: BioMAP Diversity Plus: SAg Assay for CD69 Biomarker Activity (AID 2283089).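 For AC50: cell surface CD69 protein quantified by ELISA with fluorescence detection.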 The note with it: primary human HUVEC with PBMC; actives raise or lower the signal. In outline: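 Values derive from bidirectional fitting relative to DMSO vehicle. Cells: umbilical vein endothelium plus peripheral blood mononuclear cells, treated 24 h before fluorescent ELISA for CD69.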

Read-out in assay [14]: Monocyte Chemoattractant Protein-1 (MCP1), CCL2 (gene 6347)
Put plainly: BSK_SAg_MCP1: BioMAP Diversity Plus: SAg Assay for Monocyte Chemoattractant Protein-1 (MCP1) Biomarker Activity (AID 2283090). The note with it: primary human HUVEC with PBMC; actives raise or lower the signal. The gist of the method: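 Values derive from bidirectional fitting of ELISA-measured MCP1 against DMSO controls. Readings were taken 24 h after dosing human vascular endothelial cells co-cultured with peripheral blood mononuclear cells under superantigen stimulation.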

Read-out in assay [15]: E-selectin (Homo sapiens) (UniProt P16581)
Put plainly: BSK_SAg_Eselectin: BioMAP Diversity Plus: SAg Assay for Eselectin Biomarker Activity (AID 2283091). The note with it: primary human HUVEC with PBMC; actives raise or lower the signal. The gist of the method:
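Human umbilical vein endothelial cells co-cultured with peripheral blood mononuclear cells, SAg system. E-selectin is measured by ELISA 24 h after dosing and fitted bidirectionally against DMSO. Cytotoxicity is checked by SRB staining of parallel cultures.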

Read-out in assay [16]: Monokine induced gamma interferon (MIG), CXCL9 (gene 4283)
Put plainly: BSK_SAg_MIG: BioMAP Diversity Plus: SAg Assay for Monokine induced gamma interferon (MIG) Biomarker Activity (AID 2283092). The note with it: primary human HUVEC with PBMC; actives raise or lower the signal. In outline: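 Values reflect bidirectional fitting of ELISA-measured MIG against DMSO vehicle, taken 24 h after dosing of a co-culture of human umbilical vein endothelial cells and peripheral blood mononuclear cells.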

Assay [17] can be described thus: BSK_SAg_PBMCCytotoxicity: PBMC Cytotoxicity Assessment in the BioMAP Diversity Plus: SAg Assay (AID 2283093).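 For AC50: PBMC superantigen activated with SEB plus TSST-1 one hour after compound addition.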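 Note: fitted both ways against DMSO so a hit may be loss or gain of signal.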 The note with it: primary human HUVEC with PBMC. The gist of the method: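 PBMC viability by Alamar Blue reduction, fluorescence read at 546/580 nm after 6 h dye exposure. Cells were dosed 1 h before SEB plus TSST-1 activation (20 ng/mL final each), then held 90 h; endothelial/PBMC human co-culture.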

As usually defined, the AC50 is the concentration giving half of the maximal activity seen.

Chain of E-selectin (Homo sapiens) (P16581 whole entry, looked up): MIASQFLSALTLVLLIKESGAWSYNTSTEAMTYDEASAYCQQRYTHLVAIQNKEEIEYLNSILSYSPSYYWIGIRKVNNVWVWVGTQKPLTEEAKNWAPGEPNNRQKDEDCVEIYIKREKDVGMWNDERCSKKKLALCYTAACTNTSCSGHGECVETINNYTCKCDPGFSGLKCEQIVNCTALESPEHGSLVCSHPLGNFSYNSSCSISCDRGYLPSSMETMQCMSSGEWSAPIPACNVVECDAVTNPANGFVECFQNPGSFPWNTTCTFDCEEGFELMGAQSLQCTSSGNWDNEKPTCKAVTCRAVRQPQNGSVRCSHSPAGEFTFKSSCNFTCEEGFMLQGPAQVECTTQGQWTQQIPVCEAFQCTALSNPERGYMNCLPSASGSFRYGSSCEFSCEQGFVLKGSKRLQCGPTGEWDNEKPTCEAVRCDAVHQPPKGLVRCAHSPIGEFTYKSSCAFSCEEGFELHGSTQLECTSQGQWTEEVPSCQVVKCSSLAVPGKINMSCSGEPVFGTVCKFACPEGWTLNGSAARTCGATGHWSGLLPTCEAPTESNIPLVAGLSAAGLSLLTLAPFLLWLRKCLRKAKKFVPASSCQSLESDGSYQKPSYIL
Chain of Tumor necrosis factor (Homo sapiens) (P01375 whole entry, looked up): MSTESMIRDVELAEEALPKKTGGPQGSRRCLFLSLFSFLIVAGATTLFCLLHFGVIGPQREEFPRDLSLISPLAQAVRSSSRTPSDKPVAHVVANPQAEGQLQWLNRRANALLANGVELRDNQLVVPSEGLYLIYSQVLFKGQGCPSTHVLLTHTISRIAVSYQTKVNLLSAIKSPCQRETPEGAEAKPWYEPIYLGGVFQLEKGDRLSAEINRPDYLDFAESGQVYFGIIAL

In the case of `CC(=O)C(Cl)C(=O)N(C)C` (stereo unspecified), the result in assay [1], in [2], in assay [6] and in [16] was inactive. The AC50 with CD40, CD40 (gene 958) [3] was 15.5 µM (active); in assay [4] it was 15.4 µM (active); in [5], 13.6 µM (active); in assay [7], 27 µM (active); in assay [8] it was 7.26 µM (active); in [9] it was 11.8 µM (active). Moreover, the half-maximal activity concentration (AC50) in assay [10] is 9.35 µM (active); in [11], 9.78 µM (active); in assay [12], 20 µM (active); with CD38, CD38 (gene 952), 20 µM (active); with CD40, CD40 (gene 958) [13], 20 µM (active); in the assay with CD69, CD69 (gene 969), 16.7 µM (active). The values for the concentration at half-maximal activity (AC50) in assay [14], in [15] and in [17] were 20 µM (active), 25.4 µM (active) and 7.81 µM (active), respectively.
Consider `CCCCCCCCc1ccc(O)cc1`, for which the concentration at half-maximal activity (AC50) in [1] was 28.8 µM (active); in assay [2], 31.6 µM (active); in the assay with CD40, CD40 (gene 958) [3] it was 31.5 µM (active); in [4] it was 37.8 µM (active); in [5], 36.5 µM (active); in assay [6], 34.1 µM (active). Further, the AC50 is 37.4 µM (active) in assay [7]; 3.96 µM (active) in [8]; 30.8 µM (active) in assay [9]; 38.1 µM (active) in assay [10]; 33.6 µM (active) in assay [11]; 31.2 µM (active) in the assay with CD38, CD38 (gene 952). For the same compound, the AC50 with CD40, CD40 (gene 958) [13] is 32.2 µM (active); with CD69, CD69 (gene 969) it was 31.7 µM (active); in [14], 32.6 µM (active); in [15] it was 29.2 µM (active); in assay [16], 35.6 µM (active); in [17] it was 29 µM (active).
For the compound `CCOP(=S)(OCC)SCSP(=S)(OCC)OCC`, the outcome in assay [1] was “inactive”; in assay [2], “inactive”; with CD40, CD40 (gene 958) [3] it was “inactive”; in assay [4], “inactive”; in [5], “inactive”; in [6] it was “inactive”. Besides, the outcome in assay [7] was “inactive”; in assay [8], “inactive”; in assay [10], “inactive”; in [11], “inactive”; in [12], “inactive”; in the assay with CD38, CD38 (gene 952), “inactive”. The outcome in the assay with CD40, CD40 (gene 958) [13] is “inactive”; with CD69, CD69 (gene 969), “inactive”; in assay [14], “inactive”; in [16] it was “inactive”; in assay [17], “inactive”. Also, the AC50 in assay [9] is 2.72 µM (active); in assay [15] it was 15.2 µM (active).
